Source: PubChem BioAssay AID1159580 (chemical genetic matrix, 2015)
The whole screen tested about 5,500 compounds, of which about 2,000 (36%) were called active. Another 18% or so got no clear call; they are omitted. No stated cut-off is given here; in the data, active means normalized growth mostly below about 0.91 (no sharp cut-off); inconclusive means no clear call, values can overlap the other calls; inactive means mostly above about 0.92. The list shows a part of the results.

Test: chemical genetic growth profiling, strain panel (AID 1159580);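 further: tested at 20 µM; growth read once vehicle control cultures reached saturation at 30 °C; 1 = growth at the plate median or of vehicle wells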
Conditions: growth OD

Measured: normalized growth

CCN(CC)C(=O)N1CCN(C)CC1
inactive: S. cerevisiae deletion strains, locus YJR075W, strain HOC1, stronger effect = lower value 1.03 | S. cerevisiae deletion strains, locus YKL009W, strain mrt4, stronger effect = lower value 0.989 | S. cerevisiae deletion strains, locus YKL068W, stronger effect = lower value 1 | S. cerevisiae deletion strains, locus YKL085W, strain MDH1 (second series), stronger effect = lower value 1.04 | S. cerevisiae deletion strains, locus YKL085W, strain MDH1, stronger effect = lower value 1.04 | S. cerevisiae deletion strains, locus YKL160W, strain elf1, stronger effect = lower value 0.975 | S. cerevisiae deletion strains, locus YKR001C, strain vps1, stronger effect = lower value 1.01 | S. cerevisiae deletion strains, locus YKR026C, strain gcn3, stronger effect = lower value 0.965 | S. cerevisiae deletion strains, locus YKR091W, strain srl3, stronger effect = lower value 0.949 | S. cerevisiae deletion strains, locus YLL001W, strain dnm1, stronger effect = lower value 0.997 | S. cerevisiae deletion strains, locus YLL026W, stronger effect = lower value 0.974 | S. cerevisiae deletion strains, locus YLL041C, strain sdh2, stronger effect = lower value 0.994 | S. cerevisiae deletion strains, locus YLR027C, strain aat2, stronger effect = lower value 0.964 | S. cerevisiae deletion strains, locus YLR039C, strain RIC1, stronger effect = lower value 0.975 | S. cerevisiae deletion strains, locus YLR058C, strain SHM2, stronger effect = lower value 1.02 | S. cerevisiae deletion strains, locus YLR102C, strain apc9, stronger effect = lower value 0.993 | S. cerevisiae deletion strains, locus YLR113W, strain HOG1, stronger effect = lower value 1 | S. cerevisiae deletion strains, locus YLR221C, strain rsa3, stronger effect = lower value 0.963 | S. cerevisiae deletion strains, locus YLR258W, strain gsy2, stronger effect = lower value 0.981 | S. cerevisiae deletion strains, locus YLR262C, strain YPT6 (second series), stronger effect = lower value 0.967 | S. cerevisiae deletion strains, locus YLR262C, strain YPT6, stronger effect = lower value 0.976 | S. cerevisiae deletion strains, locus YLR268W, strain sec22, stronger effect = lower value 1.01 | S. cerevisiae deletion strains, locus YLR320W, strain mms22, stronger effect = lower value 0.974 | S. cerevisiae deletion strains, locus YLR330W, strain CHS5, stronger effect = lower value 1.01 | S. cerevisiae deletion strains, locus YLR342W, strain FKS1 (second series), stronger effect = lower value 1.03 | S. cerevisiae deletion strains, locus YLR342W, strain FKS1, stronger effect = lower value 0.98 | S. cerevisiae deletion strains, locus YLR357W, strain rsc2, stronger effect = lower value 0.937 | S. cerevisiae deletion strains, locus YLR370C, strain arc18, stronger effect = lower value 0.97 | S. cerevisiae deletion strains, locus YLR371W, strain rom2, stronger effect = lower value 0.99 | S. cerevisiae deletion strains, locus YLR384C, strain iki3, stronger effect = lower value 0.989 | S. cerevisiae deletion strains, locus YLR418C, strain cdc73, stronger effect = lower value 0.947 | S. cerevisiae deletion strains, locus YML016C, strain PPZ1, stronger effect = lower value 1.01 | S. cerevisiae deletion strains, locus YML032C, strain rad52, stronger effect = lower value 0.995 | S. cerevisiae deletion strains, locus YML120C, strain ndi1, stronger effect = lower value 0.961 | S. cerevisiae deletion strains, locus YML124C, strain tub3, stronger effect = lower value 0.99 | S. cerevisiae deletion strains, locus YMR058W, strain fet3, stronger effect = lower value 0.979 | S. cerevisiae deletion strains, locus YMR078C, strain ctf18, stronger effect = lower value 0.993 | S. cerevisiae deletion strains, locus YMR125W, strain sto1, stronger effect = lower value 0.973 | S. cerevisiae deletion strains, locus YMR129W, stronger effect = lower value 0.964 | S. cerevisiae deletion strains, locus YMR205C, strain PFK2, stronger effect = lower value 0.97 | S. cerevisiae deletion strains, locus YMR223W, strain ubp8, stronger effect = lower value 0.993 | S. cerevisiae deletion strains, locus YMR231W, strain pep5, stronger effect = lower value 0.981 | S. cerevisiae deletion strains, locus YMR263W, strain SAP30, stronger effect = lower value 1.02 | S. cerevisiae deletion strains, locus YMR307W, strain GAS1, stronger effect = lower value 0.999 | S. cerevisiae deletion strains, locus YNL067W, strain RPL9B, stronger effect = lower value 1 | S. cerevisiae deletion strains, locus YNL071W, strain lat1, stronger effect = lower value 0.964 | S. cerevisiae deletion strains, locus YNL128W, strain TEP1, stronger effect = lower value 1.02 | S. cerevisiae deletion strains, locus YNL153C, strain GIM3, stronger effect = lower value 1.01 | S. cerevisiae deletion strains, locus YNL183C, strain NPR1, stronger effect = lower value 0.986 | S. cerevisiae deletion strains, locus YNL209W, strain ssb2, stronger effect = lower value 0.969 | S. cerevisiae deletion strains, locus YNL233W, strain BNI4, stronger effect = lower value 1.01 | S. cerevisiae deletion strains, locus YNL248C, strain rpa49, stronger effect = lower value 0.888 | S. cerevisiae deletion strains, locus YNL250W, strain rad50, stronger effect = lower value 1.01 | S. cerevisiae deletion strains, locus YNL271C, strain bni1, stronger effect = lower value 1 | S. cerevisiae deletion strains, locus YNL298W, strain CLA4, stronger effect = lower value 1.03 | S. cerevisiae deletion strains, locus YNL307C, strain MCK1, stronger effect = lower value 1 | S. cerevisiae deletion strains, locus YNL322C, strain KRE1 (second series), stronger effect = lower value 0.979 | S. cerevisiae deletion strains, locus YNR049C, strain mso1, stronger effect = lower value 0.942 | S. cerevisiae deletion strains, locus YNR052C, strain pop2, stronger effect = lower value 1 | S. cerevisiae deletion strains, locus YOL006C, strain TOP1, stronger effect = lower value 1.03 | S. cerevisiae deletion strains, locus YOL012C, strain htz1 0.747 | S. cerevisiae deletion strains, locus YOL147C, strain pex11, stronger effect = lower value 0.986 | S. cerevisiae deletion strains, locus YOR001W, strain rrp6, stronger effect = lower value 0.976 | S. cerevisiae deletion strains, locus YOR061W, strain CKA2, stronger effect = lower value 1.02 | S. cerevisiae deletion strains, locus YOR069W, strain VPS5, stronger effect = lower value 1.01 | S. cerevisiae deletion strains, locus YOR070C, strain gyp1, stronger effect = lower value 0.994 | S. cerevisiae deletion strains, locus YOR080W, strain dia2, stronger effect = lower value 0.985 | S. cerevisiae deletion strains, locus YOR083W, strain WHI5, stronger effect = lower value 0.995 | S. cerevisiae deletion strains, locus YOR106W, strain vam3, stronger effect = lower value 0.976 | S. cerevisiae deletion strains, locus YOR136W, strain idh2, stronger effect = lower value 0.991 | S. cerevisiae deletion strains, locus YOR144C, strain elg1, stronger effect = lower value 1 | S. cerevisiae deletion strains, locus YOR184W, strain ser1, stronger effect = lower value 1.02 | S. cerevisiae deletion strains, locus YOR231W, strain MKK1, stronger effect = lower value 1.02 | S. cerevisiae deletion strains, locus YOR265W, strain rbl2, stronger effect = lower value 0.989 | S. cerevisiae deletion strains, locus YOR270C, strain vph1, stronger effect = lower value 0.965 | S. cerevisiae deletion strains, locus YOR290C, strain snf2, stronger effect = lower value 0.966 | S. cerevisiae deletion strains, locus YOR316C, strain cot1, stronger effect = lower value 1 | S. cerevisiae deletion strains, locus YPL051W, strain arl3, stronger effect = lower value 1 | S. cerevisiae deletion strains, locus YPL078C, strain atp4, stronger effect = lower value 0.973 | S. cerevisiae deletion strains, locus YPL106C, strain sse1, stronger effect = lower value 0.898 | S. cerevisiae deletion strains, locus YPL240C, strain hsp82, stronger effect = lower value 0.974 | S. cerevisiae deletion strains, locus YPL241C, strain CIN2, stronger effect = lower value 1 | S. cerevisiae deletion strains, locus YPL256C, strain CLN2, stronger effect = lower value 1.04 | S. cerevisiae deletion strains, locus YPR119W, strain clb2, stronger effect = lower value 0.998 | S. cerevisiae deletion strains, locus YPR141C, strain kar3, stronger effect = lower value 0.981 | S. cerevisiae deletion strains, locus YPR163C, strain tif3, stronger effect = lower value 1 | S. cerevisiae deletion strains, locus YPR167C, strain met16, stronger effect = lower value 0.996 | S. cerevisiae deletion strains, strain wtn01, stronger effect = lower value 1.01 | S. cerevisiae strains, strain wild type, stronger effect = lower value 1.01
